Laboratory results from PubChem BioAssay (NCI).
Several values for one entry are separate records, joined by “and”; a condition that tells them apart may be missing. Identical values can stand only once. The panel holds about 83,000 compounds, 20% with a hit somewhere; the sample as a whole holds those more often.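 Interpretation: 100, growth as untreated; towards 0, rising growth inhibition; 0, no net growth; 0 to -100, cell death. Compounds scoring below 10 were considered active.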 Activity calls are given as the source filed them.

How the values were obtained:
Assay in all cases: NCI-60 one-dose screen, 48 h (100 = growth as untreated, 0 = no growth, -100 = all killed)
Details in all cases: 10 µM unless noted
[1] = system: SR leukemia
[2] = system: RPMI-8226 leukemia
[3] = system: OVCAR-8 ovarian
[4] = system: OVCAR-4 ovarian
[5] = system: IGROV1 ovarian
[6] = system: OVCAR-3 ovarian
[7] = system: HS 578T breast
[8] = system: NCI/ADR-RES ovarian
[9] = system: T-47D breast
[10] = system: BT-549 breast
[11] = system: MDA-MB-435 melanoma
[12] = system: SW-620 colon
[13] = system: MCF7 breast
[14] = system: HCT-116 colon
[15] = system: KM12 colon
[16] = system: SK-OV-3 ovarian
[17] = system: HCC-2998 colon
[18] = system: OVCAR-5 ovarian

SMILES	growth [1]	growth [2]	growth [3]	growth [4]	growth [5]	growth [6]	growth [7]	growth [8]	growth [9]	growth [10]	growth [11]	growth [12]	growth [13]	growth [14]	growth [15]	growth [16]	growth [17]	growth [18]
S=C1SCN(Cc2ccccc2)CN1Cc1ccccc1	52.9% (inactive)	17% (inactive)	93.3% (inactive)	86.4% (inactive)	34.5% (inactive)	32.4% (inactive)	90.4% (inactive)	73.6% (inactive)	41.4% (inactive)	93.6% (inactive)	85.5% (inactive)	32.9% (inactive)	17.8% (inactive)	7.28% (active)	5.8% (active)	–	–	–
OC(CSc1ccccc1)CN1CCN(c2cccc(Cl)c2)CC1 (centres undefined)	87.2% (inactive) and 102% (inactive)	92.9% (inactive) and 97.3% (inactive)	98.9% (inactive) and 101% (inactive)	97.1% (inactive) and 107% (inactive)	105% (inactive) and 122% (inactive)	120% (inactive) and 101% (inactive)	118% (inactive) and 88.7% (inactive)	99.6% (inactive) and 88.7% (inactive)	90.3% (inactive) and 102% (inactive)	97.7% (inactive)	114% (inactive) and 93.6% (inactive)	105% (inactive)	102% (inactive) and 94% (inactive)	93.3% (inactive) and 97.5% (inactive)	109% (inactive) and 101% (inactive)	105% (inactive) and 107% (inactive)	106% (inactive) and 95% (inactive)	–
O=C(CCc1ccc(O)cc1)N/N=C/c1cc(Br)ccc1O	26.6% (inactive)	45.2% (inactive)	–	34.7% (inactive)	62.5% (inactive)	44.4% (inactive)	90.3% (inactive)	16.7% (inactive)	33.3% (inactive)	52.4% (inactive)	55.8% (inactive)	59.5% (inactive)	38.9% (inactive)	46.7% (inactive)	28.1% (inactive)	61.2% (inactive)	50.1% (inactive)	53.3% (inactive)
COc1cc2nc(N3CCC[C@@H](NC(=O)C4COc5ccccc5O4)C3)nc(N)c2cc1OC (some centres undefined)	88.3% (inactive) and 91.2% (inactive)	95.2% (inactive) and 91.4% (inactive)	–	101% (inactive) and 95.4% (inactive)	105% (inactive) and 108% (inactive)	105% (inactive) and 106% (inactive)	110% (inactive) and 109% (inactive)	109% (inactive) and 106% (inactive)	92.2% (inactive) and 90.3% (inactive)	107% (inactive) and 113% (inactive)	96.9% (inactive) and 99.5% (inactive)	100% (inactive) and 107% (inactive)	100% (inactive) and 98.9% (inactive)	95.9% (inactive) and 95.2% (inactive)	104% (inactive) and 103% (inactive)	105% (inactive) and 106% (inactive)	104% (inactive) and 98.3% (inactive)	102% (inactive) and 97.1% (inactive)
COc1ccccc1C(C)=O	95.8% (inactive) and 86% (inactive)	90.6% (inactive) and 100% (inactive)	105% (inactive) and 96.7% (inactive)	111% (inactive) and 105% (inactive)	119% (inactive) and 109% (inactive)	106% (inactive) and 110% (inactive)	88.2% (inactive)	106% (inactive) and 113% (inactive)	106% (inactive) and 96.2% (inactive)	109% (inactive) and 100% (inactive)	104% (inactive) and 112% (inactive)	95.4% (inactive) and 105% (inactive)	103% (inactive) and 96.6% (inactive)	107% (inactive) and 102% (inactive)	102% (inactive) and 111% (inactive)	103% (inactive) and 102% (inactive)	111% (inactive) and 107% (inactive)	–
Cc1cc(O)c(C(C)C)cc1S(=O)(=O)O (tested in a mixture with another compound)	109% (inactive) and -17.3% (active) and 92.1% (inactive)	88.4% (inactive) and -13.4% (active) and 99.5% (inactive)	97.7% (inactive) and 13.6% (inactive) and 97.5% (inactive)	89.5% (inactive) and 100% (inactive)	102% (inactive) and -2.34% (active) and 93.9% (inactive)	109% (inactive) and -20.4% (active) and 107% (inactive)	95.3% (inactive) and -15.9% (active) and 103% (inactive)	–	89.2% (inactive) and 58.9% (inactive) and 96.5% (inactive)	96.8% (inactive) and -9.88% (active) and 113% (inactive)	104% (inactive) and -12.6% (active) and 112% (inactive)	109% (inactive) and 23.2% (inactive) and 102% (inactive)	89.5% (inactive) and 4.62% (active) and 81.2% (inactive)	85.9% (inactive) and 6.36% (active) and 104% (inactive)	116% (inactive) and 13.2% (inactive) and 113% (inactive)	105% (inactive) and 5.41% (active) and 118% (inactive)	91.7% (inactive) and -59% (active) and 112% (inactive)	–
CCOc1ccc2cc(-c3nn(CC4CCNCC4)c4ncnc(N)c34)ccc2c1	59.3% (inactive) and -25.2% (active)	90.6% (inactive) and -13.2% (active)	92.1% (inactive) and 58.5% (inactive)	55.8% (inactive) and 42.7% (inactive)	92.7% (inactive) and 47.8% (inactive)	101% (inactive) and 74.7% (inactive)	83.8% (inactive) and 22.1% (inactive)	99.5% (inactive) and 93.5% (inactive)	–	86.1% (inactive) and 36.2% (inactive)	95.4% (inactive) and 14.9% (inactive)	91.6% (inactive) and 37.3% (inactive)	78.8% (inactive) and 46.2% (inactive)	80.4% (inactive) and 16.4% (inactive)	–	91.7% (inactive) and 45.9% (inactive)	110% (inactive) and 49.1% (inactive)	–
CCc1c(CC(=O)O)c2cc(C)ccc2n1Cc1ccc(Cl)cc1	91.5% (inactive) and 146% (inactive)	97.1% (inactive)	82.9% (inactive) and 100% (inactive)	85.5% (inactive) and 105% (inactive)	92.3% (inactive)	93.8% (inactive) and 110% (inactive)	87.2% (inactive) and 113% (inactive)	–	86.3% (inactive) and -2.2% (active)	94% (inactive) and 183% (inactive)	114% (inactive) and 97.4% (inactive)	102% (inactive)	98.1% (inactive) and 95.4% (inactive)	97.1% (inactive) and 110% (inactive)	96% (inactive) and 95.3% (inactive)	97.9% (inactive) and 42.4% (inactive)	125% (inactive) and 98.4% (inactive)	–
CCOC(=O)Nc1ccc2c(c1)/C(=N\NC(N)=S)c1ccccc1-2	47.2% (inactive) and 34.7% (inactive)	22.3% (inactive)	–	61% (inactive) and 77.1% (inactive)	93.5% (inactive) and 103% (inactive)	48% (inactive) and 83.4% (inactive)	69.9% (inactive) and 92.9% (inactive)	29.5% (inactive) and 45.6% (inactive)	26.4% (inactive) and 31.3% (inactive)	41.6% (inactive) and 82.6% (inactive)	57.3% (inactive) and 59.9% (inactive)	80.7% (inactive) and 81.2% (inactive)	63% (inactive) and 70.6% (inactive)	53.5% (inactive) and 71.4% (inactive)	40.4% (inactive) and 54.2% (inactive)	96.5% (inactive) and 93.2% (inactive)	60.9% (inactive) and 68.9% (inactive)	105% (inactive) and 92% (inactive)
CN(C)c1ccc2nc3ccc(=[N+](C)C)cc-3sc2c1	29.2% (inactive) and 39.6% (inactive) and 51.5% (inactive)	40.4% (inactive) and 34.1% (inactive) and 40.2% (inactive)	3.76% (active) and 0.437% (active) and 8.05% (active)	8.61% (active) and -18% (active) and 10.4% (inactive)	9.73% (active) and 1.01% (active) and 43.1% (inactive)	0.379% (active) and -3.68% (active) and 10.2% (inactive)	49.8% (inactive) and 111% (inactive)	12.1% (inactive) and 10.9% (inactive) and 13.9% (inactive)	11.8% (inactive) and 4.2% (active) and 27.3% (inactive)	60.2% (inactive) and 69.8% (inactive) and 71.9% (inactive)	-43.7% (active) and -14% (active) and 52.5% (inactive)	15.2% (inactive) and 15.3% (inactive) and 14.7% (inactive)	12.7% (inactive) and -5.86% (active) and 7.47% (active)	4.82% (active) and 4.09% (active) and 11.1% (inactive)	36.6% (inactive) and 33% (inactive) and 48.2% (inactive)	41.4% (inactive) and 60% (inactive) and 73.2% (inactive)	49% (inactive) and 36.7% (inactive) and 53.9% (inactive)	–
